The text below walks through data of PubChem BioAssay.

The first test has as its target Calmodulin-1 (Homo sapiens) (UniProt P0DP23). Description: small molecules binding Ca-loaded calmodulin-1 – biochemical, small-molecule microarray, Cy5-labelled CALM1, plus calcium, artefact control for SMM control-protein annotation, profiling panel (AID 1112).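 Also: score merges spot fluorescence with signal to noise from triplicate slides.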 The following applies: Cy5-CALM1 binding fluorescence, higher = more signal.
In the case of `O=c1cccc(-c2ccco2)o1`, the composite z-score is -1.23.
The same measure, in the same setting: the result for `CN(C)C(=O)[C@@]1(Cc2ccccc2N=[N+]=[N-])N=C(c2ccc(OCCCO)cc2)O[C@H]1c1ccccc1` reads 1.09; that for `CC(C)[C@H]1NC(=O)[C@@]23C(=O)N[C@@H](Cc4ccccc4)C2[C@H](C)[C@@]2(C)O[C@H]2C3/C=C/CCC/C=C/CNC(=O)[C@H](Cc2ccccc2)NC1=O` (stereo partly drawn), -0.806.
Still for that read-out and setting: under `C=CCC(OC(C)=O)[C@@H]1[C@@H](N(Cc2cc3ccccc3o2)C(=O)c2ccc(-c3ccccc3)cc2)c2cc(OCCCO)ccc2N1C(=O)Cc1ccc(OC)cc1` (stereo partly drawn) stands 0.464; under `[N-]=[N+]=NCc1ccccc1[C@H]1OC(c2ccc(OCCCO)cc2)=N[C@@]1(CCS(=O)(=O)c1ccccc1)C(=O)NCc1ccccc1`, 0.84.
Same read-out and setting: under `CC(=O)n1cc(C(O)C2C=CC3C(=O)N(c4ccccc4)C(=O)C3N2Nc2ccc(C(C)C)cc2)c2ccccc21` (stereo not drawn) stands 1.38; under `C=C(COC)C(=O)CC[C@H](OC(C)=O)c1ccc(OCCO)cc1`, -1.08; under `Cc1ccccc1C(O)C1C=CC2C(=O)NC(=O)C2N1Nc1ccc(Cl)cc1Cl` (stereo not drawn), 1.13.

Tested on in the next test: not listed separately
The test can be described thus: probe aWnt5a binding to arrayed compounds – biochemical, biotinylated probe, 635/667 nm fluorescence, primary screen (AID 1113).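 Also: score merges 667 nm fluorescence intensity with signal-to-noise per printed feature.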 The following applies: small-molecule microarray, higher = more signal.
For the molecule `CCOC(=O)C1=CCC(c2ccco2)N(S(=O)(=O)c2ccc(C)cc2)C1` (stereo not drawn), the composite z-score stood at 0.0279.
On the same count and under the same terms, the result for `COCCOC(=O)N1C(=O)[C@@]2(c3cc(C#CCC(C(=O)OC)C(=O)OC)ccc31)[C@H](C(=O)NC[C@H](O)c1ccccc1)[C@H]1C(=O)O[C@H](c3ccccc3)[C@H](c3ccccc3)N1[C@@H]2c1ccc(OCCO)cc1` reads -0.0792; that for `CCCNC(=O)[C@@]1(Sc2ccc(C)cc2)CC(=O)N(C(C)C)[C@@H]1c1ccc(CO)cc1I`, -0.178.
Still for that read-out and setting: under `COC(=O)[C@@]1(Cc2ccc(F)cc2)[C@H]2c3cc(C(=O)N4CCCC4)n(C)c3C[C@H]2CN1C(=O)c1ccccc1` stands 0.122; under `O=C1O[C@H](c2ccccc2)[C@H](c2ccccc2)N2[C@H]1[C@@H](C(=O)N1CCCCCCC1)[C@]1(C(=O)Nc3ccc(C#CC4(O)CCCCCC4)cc31)[C@H]2c1ccc(O)cc1`, 1.2.
Consider `O=C1O[C@H](c2ccccc2)[C@H](c2ccccc2)N2[C@H]1[C@@H](C(=O)O)[C@]1(C(=O)Nc3ccc(C#CC4(O)CCCCCC4)cc31)[C@H]2c1ccc(O)cc1`, for which the composite z-score is -0.124.
`COCCOC(=O)N1C(=O)[C@@]2(c3ccccc31)[C@H](c1ccccc1OCCO)N1[C@H](c3ccccc3)[C@H](c3ccccc3)OC(=O)[C@H]1[C@@H]2C(N)=O` gave a composite z-score of 0.0317.
Same read-out and setting: under `NC(=O)[C@@H]1[C@H]2C(=O)O[C@H](c3ccccc3)[C@H](c3ccccc3)N2[C@H](c2ccc(OCCO)cc2)[C@@]12C(=O)Nc1ccc(C#CCCO)cc12` stands 0.0973.
Still for that read-out and setting: under `Cc1cccc([C@H]2C[C@H]3C(Br)=C[C@@H]2C(=O)[C@]32CO2)c1` stands -0.18.
Same read-out and setting: under `COc1ccc(C#Cc2ccc3c(c2)[C@]2(C(=O)N3)[C@H](C(=O)Nc3nc4ccccc4s3)[C@H]3C(=O)O[C@H](c4ccccc4)[C@H](c4ccccc4)N3[C@@H]2c2ccccc2OCCO)cc1` stands -0.0685; under `C=CCNC(=O)[C@@H]1[C@H]2C(=O)O[C@H](c3ccccc3)[C@H](c3ccccc3)N2[C@H](c2ccc(OCCO)cc2)[C@@]12C(=O)N(C(=O)OCCOC)c1ccc(C#CCCO)cc12`, 0.0229; under `COCC(=C=CC[C@@H](O)c1cccc(OCCO)c1)CCO`, 0.129.
Turning to `COCCOC(=O)N1C(=O)[C@@]2(c3cc(C#CC4(O)CCCCCC4)ccc31)[C@H](C(=O)N1CCN(c3ncccn3)CC1)[C@H]1C(=O)O[C@H](c3ccccc3)[C@H](c3ccccc3)N1[C@@H]2c1ccccc1OCCO`, the composite z-score is -0.184.
Still for that read-out and setting: the result for `[N-]=[N+]=Nc1ccccc1C[C@]1(C(=O)O)N=C(c2ccc(OCCCO)cc2)O[C@H]1c1ccccc1N=[N+]=[N-]` reads 0.0859; that for `NC(=O)NCC#Cc1ccc2c(c1)[C@]1(C(=O)N2)[C@H](C(=O)N2CCN(c3ncccn3)CC2)[C@H]2C(=O)O[C@H](c3ccccc3)[C@H](c3ccccc3)N2[C@@H]1c1ccc(OCCO)cc1`, 0.0775.
Same read-out and setting: under `CN(C)C(=O)[C@@]1(Cc2ccccc2)COC(c2ccc(OCCCO)cc2)=N1` stands -0.319; under `CCN(CC)c1ccc(N2CC=CC34O[C@@H]5C=CCCOC(=O)C5[C@H]3C(=O)N(CCO)[C@@H]4C2=O)cc1` (stereo partly drawn), -0.214; under `C[C@@H]1ON(c2ccc(I)cc2)[C@H](c2ccc(OC(=O)OC(C)(C)C)cc2)[C@H]1C(=O)N1C(=O)OC[C@H]1Cc1ccccc1`, -0.241.
Regarding `COc1cc(CO)cc(I)c1O[C@H]1C=C(C(=O)NCCO)C[C@@H](NCC2CCCCC2)[C@@H]1O`, the composite z-score is -0.0512.
On the same count and under the same terms, the result for `C=CCNC(=O)[C@@H]1[C@H]2C(=O)O[C@H](c3ccccc3)[C@H](c3ccccc3)N2[C@H](c2ccc(O)cc2)[C@@]12C(=O)Nc1ccc(C#CCC(C(=O)OC)C(=O)OC)cc12` reads -0.147; that for `CCOC(=O)C1=C[C@@H](c2ccccc2)N(S(=O)(=O)c2ccc(C)cc2)[C@H]1c1ccccc1`, -0.124; that for `[N-]=[N+]=NC[C@H](Cc1ccccc1)NC(=O)c1ccccc1`, -0.0269.
For `COc1ccc(C(O)C2C=CC3C(=O)N(c4ccccc4)C(=O)C3N2Nc2ccccc2F)cc1` (stereo not drawn), the composite z-score is -0.0991.
Same read-out and setting: under `C#C[C@@H](CC)O[Si](C#CCCCC#N)(C(C)C)C(C)C` stands -0.139; under `CCCCCCCCCCC(O)C1C=CC2C(=O)N(C)C(=O)C2N1Nc1cc(OC)c(OC)c(OC)c1` (stereo not drawn), -0.0529.
The same measure, in the same setting: under `C=C[C@H](C)[C@H](OC(=O)Nc1ccc(OC)cc1)c1ccc(OCCO)cc1` stands -0.222; under `COCCOC(=O)N1C(=O)[C@@]2(c3cc(C#CC4(O)CCCCCC4)ccc31)[C@H](c1ccc(OCCO)cc1)N1[C@H](c3ccccc3)[C@H](c3ccccc3)OC(=O)[C@H]1[C@@H]2C(=O)Nc1nc2ccccc2s1`, -0.006.
Still for that read-out and setting: under `O=c1cccc(-c2ccco2)o1` stands -0.0179.
`CN(C)C(=O)[C@@]1(Cc2ccccc2N=[N+]=[N-])N=C(c2ccc(OCCCO)cc2)O[C@H]1c1ccccc1` came in with a composite z-score of 0.103.
Same read-out and setting: under `CC(C)[C@H]1NC(=O)[C@@]23C(=O)N[C@@H](Cc4ccccc4)C2[C@H](C)[C@@]2(C)O[C@H]2C3/C=C/CCC/C=C/CNC(=O)[C@H](Cc2ccccc2)NC1=O` (stereo partly drawn) stands -0.148; under `C=CCC(OC(C)=O)[C@@H]1[C@@H](N(Cc2cc3ccccc3o2)C(=O)c2ccc(-c3ccccc3)cc2)c2cc(OCCCO)ccc2N1C(=O)Cc1ccc(OC)cc1` (stereo partly drawn), -0.0758.
`[N-]=[N+]=NCc1ccccc1[C@H]1OC(c2ccc(OCCCO)cc2)=N[C@@]1(CCS(=O)(=O)c1ccccc1)C(=O)NCc1ccccc1` displayed a composite z-score of 0.0253.
Same read-out and setting: the result for `CC(=O)n1cc(C(O)C2C=CC3C(=O)N(c4ccccc4)C(=O)C3N2Nc2ccc(C(C)C)cc2)c2ccccc21` (stereo not drawn) reads -0.0394; that for `C=C(COC)C(=O)CC[C@H](OC(C)=O)c1ccc(OCCO)cc1`, -0.0445.
In turn, `Cc1ccccc1C(O)C1C=CC2C(=O)NC(=O)C2N1Nc1ccc(Cl)cc1Cl` (stereo not drawn) came in with a composite z-score of -0.0405.
